# Measurements from PubChem BioAssay (NCATS).
# Where “and” joins values, the source holds several entries; their conditions need not be identical. Equal entries are not always repeated. Inconclusive results are not listed. Entries that show only a call come without a potency. Calls of active or inactive are those of the source. Unless noted, the call rests on the fitted dose curve; in most records, active means well fitted curve in the direction sought with a large enough effect; inconclusive means small, poorly fitted or top-dose-only effect, or another doubt; inactive means no such curve, though single readings can be large; an effect the other way counts as inactive or inconclusive.
# Columns and labels:
# [1] = biological target: Thyroid hormone receptor beta (Homo sapiens) (UniProt P10828); test: qHTS assay for small molecule agonists of thyroid hormone receptor beta signaling (AID 588545; calls by dose curve)
# Sequence of Thyroid hormone receptor beta (Homo sapiens) (P10828 whole entry, looked up): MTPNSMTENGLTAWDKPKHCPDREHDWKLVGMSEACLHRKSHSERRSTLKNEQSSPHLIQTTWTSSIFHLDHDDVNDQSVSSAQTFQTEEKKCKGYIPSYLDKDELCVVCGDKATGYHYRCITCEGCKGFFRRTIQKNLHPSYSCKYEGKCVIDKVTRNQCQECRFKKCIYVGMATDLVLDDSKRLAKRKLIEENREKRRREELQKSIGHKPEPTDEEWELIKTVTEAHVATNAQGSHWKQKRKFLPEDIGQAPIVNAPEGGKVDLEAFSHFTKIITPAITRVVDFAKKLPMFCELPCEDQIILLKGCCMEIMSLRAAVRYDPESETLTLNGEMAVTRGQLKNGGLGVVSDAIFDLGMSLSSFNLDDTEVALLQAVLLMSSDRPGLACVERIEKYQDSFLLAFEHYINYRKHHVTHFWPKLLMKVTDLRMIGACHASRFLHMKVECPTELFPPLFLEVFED
# Method in brief: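 HEK 293 TR-UAS-bla; agonist mode; 18 hrs, 37 C; CCF4, ex 405/em 460 and 530 nm; norm. T3 10 nM = 100%, DMSO = 0%; Hill fit → EC50, efficacy.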
# [2] = biological target: Voltage-gated inwardly rectifying potassium channel KCNH2 (Homo sapiens) (UniProt Q12809); test: qHTS Assay for Small Molecule Inhibitors of the Human hERG Channel Activity (AID 588834);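 further: lower thallium flux fluorescence means stronger hERG block; nearly all actives have a fitted effect of over 50% in size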; further: potency means the concentration at half of the fitted maximal effect
# Sequence of Voltage-gated inwardly rectifying potassium channel KCNH2 (Homo sapiens) (Q12809 whole entry, looked up): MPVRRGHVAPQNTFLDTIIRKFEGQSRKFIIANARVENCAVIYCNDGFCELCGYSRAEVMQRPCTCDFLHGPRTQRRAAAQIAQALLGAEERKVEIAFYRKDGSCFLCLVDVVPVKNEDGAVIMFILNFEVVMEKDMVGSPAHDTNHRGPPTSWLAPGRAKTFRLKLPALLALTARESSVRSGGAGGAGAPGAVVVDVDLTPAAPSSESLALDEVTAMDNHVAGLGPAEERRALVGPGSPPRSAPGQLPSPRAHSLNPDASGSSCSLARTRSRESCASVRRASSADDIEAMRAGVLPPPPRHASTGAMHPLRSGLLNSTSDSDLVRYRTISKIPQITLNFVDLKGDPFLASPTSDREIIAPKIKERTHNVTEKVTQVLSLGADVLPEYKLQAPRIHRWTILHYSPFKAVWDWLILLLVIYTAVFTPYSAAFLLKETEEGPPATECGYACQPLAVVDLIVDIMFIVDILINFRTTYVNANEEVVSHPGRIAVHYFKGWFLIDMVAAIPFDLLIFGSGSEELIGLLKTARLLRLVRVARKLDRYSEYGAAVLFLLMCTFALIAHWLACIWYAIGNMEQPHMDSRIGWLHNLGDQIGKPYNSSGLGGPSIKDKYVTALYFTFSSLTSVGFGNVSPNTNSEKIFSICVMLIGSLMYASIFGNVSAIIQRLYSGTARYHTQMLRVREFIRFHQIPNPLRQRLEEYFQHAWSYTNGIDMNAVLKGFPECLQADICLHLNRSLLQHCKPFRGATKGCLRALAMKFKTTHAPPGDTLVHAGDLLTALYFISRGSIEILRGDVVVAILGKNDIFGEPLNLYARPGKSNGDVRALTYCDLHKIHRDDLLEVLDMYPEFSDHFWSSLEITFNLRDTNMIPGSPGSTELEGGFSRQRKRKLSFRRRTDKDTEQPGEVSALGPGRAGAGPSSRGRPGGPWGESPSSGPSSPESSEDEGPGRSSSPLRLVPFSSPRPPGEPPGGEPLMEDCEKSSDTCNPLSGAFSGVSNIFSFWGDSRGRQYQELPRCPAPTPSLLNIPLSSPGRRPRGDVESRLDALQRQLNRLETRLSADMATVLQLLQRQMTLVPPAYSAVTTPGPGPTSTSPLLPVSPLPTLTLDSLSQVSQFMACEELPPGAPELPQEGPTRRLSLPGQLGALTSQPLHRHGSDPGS
# Method in brief: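 U2OS cells BacMam-transduced with hERG, 2000 cells/well, compound ~10 min at 37 °C before stimulation buffer. FluxOR thallium flux fluorescence read kinetically on FDSS; decrease indicates block; AC50 from Hill fits.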
# [3] = biological target: Luciferin 4-monooxygenase (Photinus pyralis) (UniProt P08659); test: Biochemical firefly luciferase enzyme assay for NPC (AID 624030);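 further: purified P. pyralis luciferase at 10 nM with luciferin and ATP substrate; nearly all actives have a fitted effect of over 70% in size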
# Sequence of Luciferin 4-monooxygenase (Photinus pyralis) (P08659 whole entry, looked up): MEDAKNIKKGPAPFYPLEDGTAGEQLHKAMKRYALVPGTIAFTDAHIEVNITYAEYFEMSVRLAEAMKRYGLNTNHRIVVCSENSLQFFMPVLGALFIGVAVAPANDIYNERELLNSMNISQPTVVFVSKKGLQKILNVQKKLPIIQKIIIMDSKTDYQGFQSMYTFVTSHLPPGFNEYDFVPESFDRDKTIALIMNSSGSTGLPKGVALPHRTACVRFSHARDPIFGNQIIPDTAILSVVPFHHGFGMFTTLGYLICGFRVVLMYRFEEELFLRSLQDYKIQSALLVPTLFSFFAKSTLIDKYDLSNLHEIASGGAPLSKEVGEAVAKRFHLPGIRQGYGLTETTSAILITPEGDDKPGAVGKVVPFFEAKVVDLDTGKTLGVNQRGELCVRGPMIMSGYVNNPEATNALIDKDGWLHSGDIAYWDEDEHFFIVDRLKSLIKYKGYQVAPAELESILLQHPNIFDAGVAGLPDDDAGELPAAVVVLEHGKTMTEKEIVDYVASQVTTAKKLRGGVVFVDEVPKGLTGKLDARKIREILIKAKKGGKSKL
# Method in brief: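 Counter-screen for direct inhibition of the luciferase enzyme by approved-drug library compounds, run at 10 nM enzyme in 50 mM Tris acetate (final). Luminescence was read within 5 min of enzyme-buffer addition and normalized to PTC124 versus DMSO (0%).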
# [4] = S16 Schwann cell viability assay (CellTiter-Glo assay) (AID 624031);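 further: cellular ATP luminescence as a viability measure; nearly all actives have a fitted effect of over 70% in size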
# Method in brief: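 This viability control uses native rat S16 Schwann cells grown in DMEM plus 10% FBS. After a 24 h compound treatment at 37 °C, CellTiter-Glo luminescence reports ATP content, scaled against DMSO-treated and cell-free wells.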
# [5] = S16 Schwann cell PMP22 intronic element beta-lactamase assay (AID 624044; calls by dose curve; further: nearly all actives have a fitted effect of over 15% in size)
# Method in brief: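 Rat S16 Schwann cells with beta-Lac driven by a PMP22 intronic element, compound-treated 24 h at 37 °C. LiveBLAzer FRET B/G read: 460 nm normalized to potassium clavulanate vs DMSO; 535 nm FRET as viability; concentration-effect curves classified.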
# [6] = biological target: Thyroid hormone receptor beta (Homo sapiens) (UniProt P10828); test: qHTS assay for small molecule antagonists of thyroid hormone receptor beta signaling (AID 588547; active means well fitted inhibition curve with a large enough effect in the signal ratio, with a control signal flat, not every such curve was filed as active; the % refers to the signal ratio;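 further: cells stimulated with 0.4 nM T3 agonist during compound exposure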); conditions: TR-UAS-bla HEK293, beta-lactamase ratio, antagonist mode, 18 h
# Method in brief: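 TR-UAS-bla GripTite HEK293 cells in 2% charcoal/dextran FBS medium were preincubated 4 h at 37 C, given compound (0.59 nM to 92 uM) plus 0.4 nM T3 (final) for 18 h, then CCF4 for 2 h at RT; Hill fit gave IC50.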
# [7] = qHTS assay for small molecule antagonists of retinoid X receptor alpha signaling (AID 588546; active means well fitted inhibition curve with a large enough effect in the signal ratio, with a control signal flat, not every such curve was filed as active; the % refers to the signal ratio;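 further: cells stimulated with 9-cis-retinoic acid as agonist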); conditions: HEK293T RXRa-UAS-bla, beta-lactamase ratio, antagonist mode; measured here: W530 green channel, cytotoxicity proxy
# Method in brief: (§1)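 Beta-lactamase reporter inhibition, read as CCF4 fluorescence ratio (ex 405, em 460/530 nm) after 2 h at RT. HEK293T UAS-bla cells, 2500/well, were stimulated with 9-cis-RA at 500 or 100 nM final alongside test compound for 18 h at 37 C.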
# [8] = biological target: Retinoic acid receptor RXR-alpha (Homo sapiens) (UniProt P19793); test: as above; conditions: HEK293T RXRa-UAS-bla, beta-lactamase ratio, antagonist mode
# Sequence of Retinoic acid receptor RXR-alpha (Homo sapiens) (P19793 whole entry, looked up): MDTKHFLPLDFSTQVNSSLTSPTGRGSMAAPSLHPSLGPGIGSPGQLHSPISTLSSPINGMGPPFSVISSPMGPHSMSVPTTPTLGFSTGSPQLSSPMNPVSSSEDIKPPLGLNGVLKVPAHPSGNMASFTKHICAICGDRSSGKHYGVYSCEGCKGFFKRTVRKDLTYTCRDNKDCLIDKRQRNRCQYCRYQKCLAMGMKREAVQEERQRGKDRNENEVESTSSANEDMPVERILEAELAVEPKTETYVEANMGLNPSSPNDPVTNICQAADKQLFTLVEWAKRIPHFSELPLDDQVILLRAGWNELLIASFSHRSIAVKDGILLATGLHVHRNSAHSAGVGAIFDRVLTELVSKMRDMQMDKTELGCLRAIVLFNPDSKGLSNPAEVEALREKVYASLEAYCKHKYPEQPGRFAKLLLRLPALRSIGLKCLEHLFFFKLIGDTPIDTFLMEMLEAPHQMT
# Method in brief: as §1
# [9] = S16 Schwann cell PMP22 intronic element firefly luciferase assay (AID 624032); further: nearly all actives have a fitted effect of over 30% in size
# Method in brief: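 Rat S16 Schwann cells stably carrying a PMP22 intronic element-driven Fluc reporter were seeded overnight, then exposed to compounds for 24 h at 37 °C. Luminescence was normalized to PTC124 (positive control) and DMSO (0% activity).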
# [10] = qHTS for Inhibitors of the vitamin D receptor (VDR): Hit Validation using a Texas Red Assay (AID 602201)
# Method in brief: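 Fluorescence polarization (Ex 595/Em 615 nm) of Texas Red (7 nM) with 1.5 uM VDR-LBD and LG19078 (final concentrations). Compounds were incubated for 2 hours at room temperature.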
# [11] = qHTS Assay for Identification of Small Molecule Agonists for NFkB Signaling Pathway. (AID 624478)
# Method in brief: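 NFkB-bla ME-180 cells carry a beta-lactamase reporter. They received compound plus TNF alpha at 10 pM final (its EC50) for 5 h at 37 C. Reporter activity was read as 460/530 nm emission ratio after 2 h LiveBLAzer substrate loading.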
# [12] = Cell Proliferation Assay against the TMD8 Cell Line (AID 651645); conditions: TMD8 DLBCL cell line proliferation/viability; at 46.1 µM (top of the series);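 further: cells exposed to compound for 48 h before reading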
# Method in brief: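 TMD8 cells, 500/well in RPMI with 5% FBS, dosed immediately and grown 48 h at 37 C, 5% CO2. CellTiter-Glo luminescence normalised to DMSO 100% and 9.2 uM bortezomib (final) 0%.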
# [13] = Cell Proliferation Assay against the HBL1 Cell Line (AID 651646); conditions: HBL1 DLBCL cells; at 46.1 µM (top of the series);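 further: cells exposed to compound for 48 h before reading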
# Method in brief: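 500 log-phase HBL1 cells per well in phenol red-free RPMI with 5% FBS were treated with compounds for 48 h at 37 °C, 5% CO2. Viability was read by CellTiter-Glo luminescence, normalized to DMSO (100%) and 9.2 uM bortezomib final (0%).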
# [14] = biological target: Glutaminase kidney isoform, mitochondrial (Homo sapiens) (UniProt O94925); test: qHTS for Inhibitors of Glutaminase (GLS): LOPAC Validation (AID 624146);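 further: glutamate product detected by oxidase and peroxidase coupled Amplex red fluorescence gain; nearly all actives have a fitted effect of over 60% in size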
# Sequence of Glutaminase kidney isoform, mitochondrial (Homo sapiens) (O94925 whole entry, looked up, canonical isoform): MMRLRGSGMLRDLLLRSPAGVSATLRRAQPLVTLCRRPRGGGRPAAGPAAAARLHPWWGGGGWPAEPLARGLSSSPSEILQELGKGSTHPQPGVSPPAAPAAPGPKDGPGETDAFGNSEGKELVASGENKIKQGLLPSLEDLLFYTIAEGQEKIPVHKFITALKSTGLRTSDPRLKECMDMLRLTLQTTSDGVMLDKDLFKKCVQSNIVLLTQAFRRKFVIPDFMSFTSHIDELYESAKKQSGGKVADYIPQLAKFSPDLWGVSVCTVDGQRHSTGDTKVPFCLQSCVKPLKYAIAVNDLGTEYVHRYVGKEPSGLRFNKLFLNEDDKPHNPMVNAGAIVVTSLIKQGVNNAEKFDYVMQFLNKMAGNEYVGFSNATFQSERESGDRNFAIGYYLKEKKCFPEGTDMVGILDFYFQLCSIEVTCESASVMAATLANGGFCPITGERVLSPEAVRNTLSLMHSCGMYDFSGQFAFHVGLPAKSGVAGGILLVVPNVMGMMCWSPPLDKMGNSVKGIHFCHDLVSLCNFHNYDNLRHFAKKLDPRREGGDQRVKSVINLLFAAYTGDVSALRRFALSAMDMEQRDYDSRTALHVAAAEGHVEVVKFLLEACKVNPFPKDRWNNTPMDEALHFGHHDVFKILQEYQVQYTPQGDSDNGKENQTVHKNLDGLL
# Method in brief: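 hKGA; 45 mM KH2PO4 pH 8.2 + 0.02% Tween-20; cpd via pin tool; 1 mM Gln soln; GluOx/HRP/Amplex Red; RT 30 min; fluor. t0 & final.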
# [15] = qHTS of Trypanosoma Brucei Inhibitors: LOPAC Validation (AID 624147)
# Method in brief: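 Screened from lowest to highest concentration, compounds were pinned into TbPYK/substrate mixtures, and ADP (130 uM final) was added. Plates sat at room temperature for 45 min prior to Kinase-Glo Plus detection by luminescence.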
# [16] = biological target: Glucagon-like peptide 1 receptor (Homo sapiens) (UniProt P43220); test: qHTS of GLP-1 Receptor Agonists: LOPAC Validation (AID 624148);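 further: higher luminescence signal means agonism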
# Sequence of Glucagon-like peptide 1 receptor (Homo sapiens) (P43220 whole entry, looked up): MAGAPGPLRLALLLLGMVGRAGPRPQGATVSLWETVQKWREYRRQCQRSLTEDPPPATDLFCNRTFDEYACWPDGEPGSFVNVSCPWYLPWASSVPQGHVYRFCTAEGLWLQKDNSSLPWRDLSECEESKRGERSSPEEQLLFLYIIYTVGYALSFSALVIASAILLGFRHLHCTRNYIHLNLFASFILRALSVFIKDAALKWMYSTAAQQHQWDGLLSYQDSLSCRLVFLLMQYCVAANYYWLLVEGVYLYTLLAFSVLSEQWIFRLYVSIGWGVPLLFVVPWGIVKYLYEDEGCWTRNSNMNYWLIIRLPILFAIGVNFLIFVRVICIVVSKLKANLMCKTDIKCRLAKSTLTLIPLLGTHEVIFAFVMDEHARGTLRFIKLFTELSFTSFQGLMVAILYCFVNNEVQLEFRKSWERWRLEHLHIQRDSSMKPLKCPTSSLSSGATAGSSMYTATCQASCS
# Method in brief: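 HEK293 cells stably co-expressing a cAMP-responsive luciferase reporter and a hypersensitive GLP-1R were plated 12 h at 37 °C and exposed to compounds for 4-6 hr at 37 °C, 5% CO2. Luminescence was read 12 min after adding detection reagent.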
# [17] = qHTS of Nrf2 Activators: LOPAC Validation (AID 624149)
# Method in brief: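 AREc32_Fluc cells, 1000/well in OPTI-MEM with 5% FBS, grown overnight, then exposed to compounds for 24 hr at 37 deg C, 5% CO2. ARE-driven firefly luciferase read by Steady-Glo luminescence after 30 min at RT.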
# [18] = HTS Assay for Allosteric Antagonists of the Human D2 Dopamine Receptor: Hit Validation in HTRF (AID 624455);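 further: stable D1 dopamine receptor cell line scored for blocking the D1 response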
# Method in brief: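 Hit validation in cells stably expressing the D1 dopamine receptor, run in HTRF format. Compounds were tested for their ability to inhibit the D1-mediated response.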
structure (smiles),measurement,setting,value
C[C@]12C/C(=C/O)C(=O)C[C@@H]1CC[C@@H]1[C@@H]2CC[C@@]2(C)[C@H]1CC[C@]2(C)O,outcome,[1],inactive
same,Potency,[2],inactive
same,Potency,[3],inactive
same,Potency,[4],inactive
same,Potency,[5],inactive
CN(C)CCC=C1c2ccccc2CCc2ccccc21,activity change % (negative = inhibition),[6],-28.2% (inactive)
Oc1ccccc1-c1ccccc1,outcome,[1],inactive
same,max response,[7],-4.16% and -11.3% and -6.05%
same,max response,[8],10.1% (inactive) and -5.66% (inactive) and 6.56% (inactive)
same,activity change % (negative = inhibition),[6],19.4% (inactive) and 13.4% (inactive)
same,Potency,[2],inactive
same,Potency,[3],inactive
same,Potency,[4],inactive
same,Potency,[9],inactive
Cc1cc(SCc2sc(-c3ccc(C(F)(F)F)c(F)c3)nc2C)ccc1OCC(=O)O,max response,[7],25.2%
same,max response,[8],-3.24% (inactive)
same,outcome,[10],inactive
same,outcome,[11],inactive
same,viability (% of control),[12],80.8%
same,"viability, percent of control",[13],93.2%
CCC1C(=O)OCC1Cc1cncn1C (stereo not drawn),Potency,[2],inactive
c1ccc2c(c1)Nc1ccccc1S2,outcome,[1],inactive
same,max response,[7],-11.1% and -4.36%
same,max response,[8],11.2% (inactive) and 0.985% (inactive)
same,activity change % (negative = inhibition),[6],5.64% (inactive) and -8.66% (inactive)
same,Potency,[2],7.08 µM (active) and 12.6 µM (active)
same,Potency,[3],inactive
same,Potency,[4],inactive
same,Potency,[9],inactive
same,Potency,[5],inactive
C=C1C[C@@H]2[C@H](CC[C@]3(C)C(=O)CC[C@@H]23)[C@@]2(C)C=CC(=O)C=C12,Potency,[2],inactive
Cc1ncc(CNC(=O)N(CCCl)N=O)c(N)n1,Potency,[2],inactive
same,Potency,[3],inactive
same,Potency,[4],inactive
same,Potency,[9],inactive
same,Potency,[5],inactive
same,Potency,[14],inactive
same,outcome,[15],inactive
same,outcome,[16],inactive
same,outcome,[17],inactive
same,Potency,[18],inactive
CC(C)(N)Cc1ccc(Cl)cc1,Potency,[2],inactive
same,Potency,[3],inactive
same,Potency,[4],inactive
same,Potency,[9],inactive
O=P1(NCCCl)OCCCN1CCCl (stereo not drawn),Potency,[2],inactive
same,Potency,[3],inactive
same,Potency,[4],inactive
same,Potency,[9],inactive
same,Potency,[5],inactive
CC(=O)Nc1cc([As](=O)(O)O)ccc1O,Potency,[2],inactive
same,Potency,[3],inactive
same,Potency,[4],inactive
same,Potency,[9],inactive
CCN(CC)CCN1C(=O)CN=C(c2ccccc2F)c2cc(Cl)ccc21,Potency,[2],3.98 µM (active)
same,Potency,[3],inactive
same,Potency,[4],inactive
same,Potency,[9],inactive
same,Potency,[5],inactive
CC1NCCOC1c1ccccc1 (stereo not drawn),Potency,[2],inactive
same,Potency,[3],inactive
same,Potency,[4],inactive
same,Potency,[9],inactive
CC(C)(C)NCC(O)c1cc(Cl)c(N)c(Cl)c1 (stereo not drawn),Potency,[2],inactive
same,Potency,[3],inactive
same,Potency,[4],inactive
CN1C(=S)CN=C(c2ccccc2)c2cc(Cl)ccc21,Potency,[2],inactive
same,Potency,[3],inactive
same,Potency,[4],inactive
same,Potency,[9],inactive
same,Potency,[5],inactive
CC1OC(C)OC(C)O1 (stereo not drawn),Potency,[2],inactive
same,Potency,[3],inactive
same,Potency,[4],inactive
same,Potency,[9],inactive
same,Potency,[5],inactive
CC(C)CC(N(C)C)C1(c2ccc(Cl)cc2)CCC1 (stereo not drawn),Potency,[2],inactive
same,Potency,[3],inactive
same,Potency,[4],inactive
same,Potency,[9],inactive
same,Potency,[5],inactive
CC(C)NCC(O)c1ccccc1Cl (stereo not drawn),Potency,[2],inactive
same,Potency,[3],inactive
same,Potency,[4],inactive
same,Potency,[9],inactive
CC[N+](CC)(CC)CC,Potency,[2],inactive
same,Potency,[3],inactive
same,Potency,[4],inactive
CC[N+]1(C)CCCC(OC(=O)C(O)(c2ccccc2)c2ccccc2)C1 (stereo not drawn),Potency,[2],inactive
same,Potency,[3],inactive
same,Potency,[4],inactive
CN(C)CCc1ccc(O)cc1,Potency,[2],inactive
same,Potency,[3],inactive
same,Potency,[4],inactive
same,Potency,[9],inactive
CCN(C(C)=O)c1cccc(-c2ccnc3c(C#N)cnn23)c1,Potency,[2],inactive
same,Potency,[3],inactive
same,Potency,[4],inactive
same,Potency,[9],inactive
O=C(NC(O)C(Cl)(Cl)Cl)NC(O)C(Cl)(Cl)Cl (stereo not drawn),Potency,[2],inactive
same,Potency,[3],inactive
same,Potency,[4],inactive
same,Potency,[9],inactive
O=[N+]([O-])c1cc([As](=O)(O)O)ccc1O,Potency,[2],inactive
same,Potency,[3],inactive
same,Potency,[4],inactive
same,Potency,[9],inactive
same,Potency,[5],inactive
C=C1CC[C@@]2(O)[C@H]3Cc4ccc(O)c5c4[C@@]2(CCN3CC2CC2)[C@H]1O5,Potency,[2],inactive
same,Potency,[3],inactive
same,Potency,[4],inactive
same,Potency,[9],inactive
NP(N)(=O)NC(=O)c1ccc(F)cc1,Potency,[2],inactive
same,Potency,[3],inactive
same,Potency,[4],inactive
same,Potency,[9],inactive
CN1CCN(C(=O)O[C@H]2c3nccnc3C(=O)N2c2ccc(Cl)cn2)CC1,Potency,[2],inactive
same,Potency,[3],inactive
same,Potency,[4],inactive
same,Potency,[9],inactive
CC(C)=CC1C(C(=O)OCc2cccc(Oc3ccccc3)c2)C1(C)C (stereo not drawn),Potency,[2],inactive
same,Potency,[3],inactive
same,Potency,[4],inactive
same,Potency,[9],inactive
same,Potency,[5],inactive
CC(=O)[C@H]1CC[C@H]2[C@@H]3CC[C@H]4C[C@](C)(O)CC[C@]4(C)[C@H]3CC[C@]12C,Potency,[2],inactive
same,Potency,[3],inactive
same,Potency,[4],inactive
same,Potency,[9],inactive
same,Potency,[5],inactive
same,Potency,[14],inactive
same,outcome,[15],inactive
same,outcome,[16],inactive
same,outcome,[17],inactive
same,Potency,[18],inactive
CC(C)(C)CC(C)(C)c1ccc(O)cc1,Potency,[2],inactive
same,Potency,[3],inactive
same,Potency,[4],inactive
same,Potency,[9],inactive
same,Potency,[5],inactive
CCC(C(N)=O)N1CCCC1=O (stereo not drawn),Potency,[2],inactive
same,Potency,[3],inactive
same,Potency,[4],inactive
same,Potency,[9],inactive
CCCC1CCCCN1 (stereo not drawn),Potency,[2],inactive
same,Potency,[3],inactive
same,Potency,[4],inactive
same,Potency,[9],inactive
C#CCOC(C(=O)OCCN(C)C)(c1ccccc1)c1ccccc1,Potency,[2],inactive
same,Potency,[3],inactive
same,Potency,[4],inactive
same,Potency,[9],inactive
same,Potency,[5],inactive
